Source: PubChem
Rows were chosen to be rich in hits. Some 1% of all compounds tested hit in one or more screens of this group.
IP6K1 inhibitor: Primary qHTS assay for small molecule inhibitors of Inositol hexaphosphate kinase 1 (IP6K1) | Inositol hexakisphosphate kinase 1 (Homo sapiens), Q92551 | IP6K1 kinase, ADP-Glo luminescence, 2 h; stronger effect = lower value | activity change, % (series mostly up to about 58 µM) | hit rate 0.81% among 140,000 | AID 1645851, 2021; in the data active means activity change below about -25%; further: on the % scale 0 is the no-effect control and ±100 the full control effect
Target sequence (Q92551 whole entry, looked up): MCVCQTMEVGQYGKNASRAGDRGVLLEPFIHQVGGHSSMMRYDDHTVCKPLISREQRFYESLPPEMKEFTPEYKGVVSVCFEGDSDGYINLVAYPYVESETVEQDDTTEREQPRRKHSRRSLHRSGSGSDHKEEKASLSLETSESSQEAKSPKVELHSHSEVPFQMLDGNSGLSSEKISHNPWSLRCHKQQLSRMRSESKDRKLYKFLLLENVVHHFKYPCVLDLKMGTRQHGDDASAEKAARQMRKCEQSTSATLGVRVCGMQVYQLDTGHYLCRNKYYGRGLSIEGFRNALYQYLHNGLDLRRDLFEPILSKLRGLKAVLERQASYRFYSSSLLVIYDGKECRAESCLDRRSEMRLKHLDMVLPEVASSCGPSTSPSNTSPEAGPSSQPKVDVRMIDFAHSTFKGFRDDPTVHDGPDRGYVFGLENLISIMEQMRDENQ
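ADP-Glo luminescence measures ADP made by human IP6K1 during a 2 h RT reaction with ATP/IP6 (mix at 1.3 mM/130 uM); top library doses 57.5 and 19.1 uM final.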
GPT2 inhibitor: Primary qHTS assay for inhibitors of Glutamate pyruvate transaminase 2 (GPT2) | Recombinant GPT2, coupled pyruvate oxidase/HRP Amplex Red fluorescence | Potency, µM (doses to about 57.7 µM), for inactives: at the highest dose activity change, negative = inhibition, usual class: inhibitors | hit rate 0.25% among 100,000; further: potency means the concentration at half of the fitted maximal effect; on the % scale 0 is the no-effect control and ±100 the full control effect; nearly all actives have a fitted effect of over 60% in size
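Inhibition is scored from Amplex Red fluorescence generated when pyruvate oxidase and HRP act on pyruvate released by GPT2. Reactions contain 10ng/uL enzyme, 250uM a-KG and 2mM L-alanine and run 30 min at room temperature.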
HEK293 viab: GF-AFC viability counterscreen for inhibitors of alpha-synuclein gene (SNCA) expression | HEK-293-SNCA-luc viability, GF-AFC fluorescence, 24 h | Potency, µM (doses to about 57.1 µM), for the others: at the top dose activity change, negative = cytotoxicity, usual class: cytotoxic | hit rate 0.12% among 150,000;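 further: potency means the concentration at half of the fitted maximal effect; 0% = DMSO-treated cells and -100% = medium-only wells without cells; nearly all actives have a fitted effect of over 30% in size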
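Cytotoxicity counterscreen: after 24 h compound treatment of genome-edited SNCA-luciferase HEK-293 cells, live-cell protease substrate GF-AFC read by fluorescence after 30 min; activity scaled between DMSO (0%) and medium-only (-100%), curves Hill-fitted.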
SNCA expr inh: Primary qHTS assay for inhibitors of alpha-synuclein gene (SNCA) expression. HEK-293 SNCA-luciferase knock-in, luminescence, 24 h. Potency, µM (titrated, usually from 57.2 µM), for inactives: at the top dose activity change, negative = inhibition, actives largely listed as inhibitors. hit rate 0.17% among 140,000;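 further: potency means the concentration at half of the fitted maximal effect; plate controls were DMSO cells for no effect and cell-free wells for full effect; nearly all actives have a fitted effect of over 45% in size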
GPT2 inh cnf: Confirmatory qHTS assay for inhibitors of Glutamate pyruvate transaminase 2 (GPT2); shares compounds with GPT2 inhibitor; GPT2 enzyme, coupled Amplex Red pyruvate fluorescence; Potency, µM, actives largely listed as inhibitors; hit rate 90% among 95; AID 1671187, 2021
* marks the source's active call; other numbers are inactive results; i = inactive; ? = inconclusive; . = not tested or not shown; ! = not active in a repeat; [ ] = another dose, or the depositor's remark. Unless noted, the call rests on the fitted dose curve; in most records, active means well fitted curve in the direction sought with a large enough effect; inconclusive means small, poorly fitted or top-dose-only effect, or another doubt; inactive means no such curve, though single readings can be large; an effect the other way counts as inactive or inconclusive.

SMILES	IP6K1 inhibitor	GPT2 inhibitor	HEK293 viab	SNCA expr inh	GPT2 inh cnf
Cc1cc(C(=O)Nc2ccc([C@@H](O)[C@H]3COCC(=O)N3CC(C)C)cc2)n(C)n1	0	i	4%[87.6 µM]	?	.
O=C(NC1CC1)[C@@H]1C[C@H](Oc2ccccc2)CN1C(=O)CCCc1c[nH]c2ccccc12	19	i	?	-17%	.
O=C(c1ccc(F)cc1)N1CCC(C(=O)N2CCC(c3nc4ncccc4[nH]3)C2)CC1 (stereo unspecified)	1	-7%	5%	?	.
CN1CCOc2c(C(=O)N3CC[S+](=O)([O-])CC3)cc(N3CCOCC3)cc21	.	.	.	.	2*
Cc1cc2c(N3CCCC3)nc(N3CCCC3)nc2n1C	-12	?	?	.	?
CNC(=O)CCn1ncc2cc(OC3CCc4cccc(-c5ccc(F)cc5)c43)ccc21 (stereo unspecified)	-9	?	?	?	.
COc1ccc(CN2CCNc3cnc(Nc4ccccc4)cc3C2)cc1O	-21	?	-15%[87.6 µM]	-24%[87.6 µM]	5*
CCC(=O)N1CCN(c2nc3c(s2)CC(C(=O)Nc2ccc4c(c2)OCO4)CC3)CC1 (stereo unspecified)	10	-20%	-5%	17%	.
OCCN(CCO)c1nc(N2CCCCC2)c2nc(N(CCO)CCO)nc(N3CCCCC3)c2n1	-14	6.3µM*!	?	-20%	1.7*
CN(C)c1ccc2c(c1)CN(C(=O)c1cnccn1)CCO2	11	?	-14%	-15%	0.86*
CN1CCOc2c(C(=O)NCCc3ccccc3)cc(N3CCOCC3)cc21	-11	?	-5%[87.6 µM]	2%[87.6 µM]	.
CCCn1ncc(N2CCC(C(=O)N(CCCOC)Cc3ccc4c(c3)CCCN4CC)CC2)cc1=O	-4	10µM*	-23%	-5%	1.7*
CCN1CCN(c2nc3c(s2)CN(C(=O)c2ccncc2)CC3)CC1	-3	-13%	-5%	15%	.
COc1ccc(CN2CCNc3cnc(Nc4ccccc4)cc3C2)cn1	-18	?	-9%[87.6 µM]	-5%[87.6 µM]	3.1*
COCCN1CCNc2cc(Nc3ccc(N4CCOCC4)cc3)ncc2C1	-17	?	6%[87.6 µM]	20%[87.6 µM]	5.6*
COc1cc(N2CCN(C)CC2)ccc1Nc1nccc(-c2cn(C)c3cnccc23)n1	7	3.5µM*	-13%	.	2.4*
CN(C)C(=O)c1cc(-c2ccccc2F)cc2c1OCCN2Cc1cccnc1	-18	?	-13%[87.6 µM]	?	.
Cc1ccc(C(=O)NC2CCN(c3nc4ncccc4o3)CC2)cc1	3	i	?	1%[87.6 µM]	.
CNS(=O)(=O)c1ccccc1Nc1nc(Nc2ccc(N3CCN(C)CC3)cc2OC)ncc1Br	6	?	?	.	2.7*
Cc1ccc(-c2cn3cc(C(=O)NCC(C)C)nc3s2)cc1	4	?	11%[87.6 µM]	84%[87.6 µM]	.
COc1ccc(OC)c(NC(=O)Cn2c(N3CCC(C)CC3)nc(C)cc2=O)c1	24	3%	3%	?	.
c1ccc(CCN2CCNc3cc(Nc4ccc(N5CCOCC5)cc4)ncc3C2)cc1	-1	14µM*	?	17%[87.6 µM]	6.3*
CCc1nc(C(N)=O)c(Nc2ccc(N3CCC(N4CCN(C)CC4)CC3)c(OC)c2)nc1NC1CCOCC1	26	8.6µM*	?	10%	3.1*
CC(=O)Nc1ccc(-c2c(C3CC3)nn(-c3cccc(C)c3)c2OC(C)=O)cc1	21	?	?	-14%	9.7*
COc1cc(N2CCC(O)CC2)ccc1Nc1cc(Nc2ccccc2S(=O)(=O)C(C)C)c2cc[nH]c2n1	-3	3.4µM*!	?	?	3.4*
COCC1CN(C)CC12CCN(Cc1cccc(OC)c1OC)CC2 (stereo unspecified)	13	i	1%	2%	.
COc1ccc(-c2ccc3nc(-c4cccc(Cl)c4)oc3c2)c(OC)c1OC	-4	?	10%	-7%	2.4*
Cn1ccc2cc(NCc3nnc(C(=O)N4CCC[C@@H]4CN4CCCC4)n3-c3ccccc3)ccc21	-11	?	-2%	24%	?
CCN(C(=O)c1cc(-c2ccccc2C(F)(F)F)nc2c1cnn2C)c1ccccc1	2	.	.	.	.
